Data on 40 compounds can be found in PubChem BioAssay (EPA / NIEHS).

Activity calls are given as the source filed them. The calls were made as follows: active = hit-call score of the fitted dose curve at least 0.9, where 1 is the maximum; inactive = score below 0.9.

This experiment is described as follows: APR_HepG2_MitoticArrest_1hr: Apredica 1-hour HepG2 Assay for Mitotic Arrest (AID 2282672). As to conditions: high-content imaging, actives raise or lower the signal. As for the experimental part: APR_HepG2_1hr is a cell-based, multiplexed-readout assay that uses HepG2, a human liver cell line, with measurements taken at 1 hour after chemical dosing in a 384-well plate.APR_HepG2_MitoticArrest_1hr is one of 10 assay component(s) measured or calculated from the APR_HepG2_1hr assay. It is designed to make measurements of cell phenotype, a form of morphology reporter, as detected with fluorescence intensity signals by HCS Fluorescent Imaging technology.Data from the assay component APR_HepG2_MitoticArrest_1hr was analyzed into 1 assay endpoint. This assay endpoint, APR_HepG2_MitoticArrest_1hr, was analyzed with bidirectional fitting relative to DMSO as the negative control and baseline of activity. Using a type of morphology reporter, measures of protein for gain or loss-of-signal activity can be used to understand the signaling at the pathway-level as they relate to the gene . Furthermore, this assay endpoint can be referred to as a primary readout, because this assay has produced multiple assay endpoints where this one serves a signaling function. To generalize the intended target to other relatable targets, this assay endpoint is annotated to the cell cycle intended target family, where the subfamily is arrest.
Cells were treated with dimethyl sulfoxide (DMSO) as a solvent control at a final concentration of 0.5% v/v or with compounds in DMSO with a resulting final DMSO concentration of 0.5% v/v. Compound treatment was done at concentrations of 0.39, 0.78, 1.56, 3.12, 6.24, 12.5, 25, 50, 100, and 200 uM in duplicate on each plate. Cells were treated with compounds for 1, 24, or 72 hr. Carbonyl […] m-chloro-phenylhydrazone (CCCP) and taxol were used as positive controls for mitochondrial function and cytoskeletal stability, respectively; DMSO served as the negative control for this experiment. Cells were fixed by the direct addition of 50 uL formaldehyde in Hank's Balanced Salt Solution (HBSS) to a final concentration of 3.7%. After incubation in the fixation medium for 30 min at room temperature (293-298 K), cells were rinsed twice with HBSS and treated with cell permeabilization buffer (16 uL of 0.5% Triton X-100) for 10 min at room temperature (293-298 K) before labeling. For mitochondrial membrane potential and mitochondrial measurements, pre-fixed cells were incubated with 50 uL of MitoTracker Red CMXRos (Invitrogen) at a concentration of 250 nM for 30 min before fixation. In the remaining cases, post-fixed cells were labeled by incubation with a multiplexed mixture of primary antibodies in HBSS for 60 min at room temperature (293-298 K) to detect immunoreactivity of c-Jun (1:500), phospho-histone H3 (1:100), phospho-histone H2A.x (1:200), p53 (1:400), alpha-tubulin (1:200) and Hoechst 33342 (2 ug/mL). Cells were labeled for multiplexed imaging on two separate plates: a) Hoechst 33342, MitoTracker Red, phospho-histone H3, and alpha-tubulin, and b) Hoechst 33342, phospho-histone H2A.x, and c-Jun. A final rinse with HBSS (50 uL) was performed before analysis. The primary and secondary antibodies for the proteins were phospho-histone H3 (rabbit anti-phospho-histone H3 and FITC-donkey anti-rabbit IgG), phospho-histone H2A.x (mouse anti-phospho-histone H2A.x and FITC-donkey anti-mouse IgG), c-Jun (rabbit anti-phospho-c-Jun and Cy3-donkey anti-rabbit IgG), p53 (sheep anti-p53 and Cy5-donkey anti-sheep IgG), alpha-tubulin (mouse anti-alpha-tubulin and Cy5-donkey anti-mouse IgG). These antibodies are available as the CellCiphr HepG2 assay kit (Millipore).Digital images of each well were captured using a Cellomics ArrayScan VTI (Thermo Scientific Cellomics) (0.8 NA objective, 0.63x optical coupler, and XF-93 filter set) at 20x magnification. The images were acquired using the autofocus feature of the ArrayScan instrument, which entails the following steps. First, the camera focuses on channel 1 (Hoechst 33342), where nuclei are identified. Second, a Z offset of 1 um is used for capturing mitochondria (MitoTracker Red). […]
Take `N#CSCSC#N`: the call was inactive.
Consider `CCC(=NOC/C=C/Cl)C1=C(O)CC(C2CCOCC2)CC1=O` (stereo not given), for which the compound was called inactive.
For `CC(Oc1cccc(Cl)c1)C(=O)O` (stereo not given), the result was inactive.
As for `COP(=O)(OC)SCn1c(=O)oc2cc(Cl)cnc21`, the entry is “inactive”; as for `CNC(=O)Oc1cccc2c1OC(C)(C)O2`, “inactive”.
As to `CCCCOC(=O)[C@@H](C)Oc1ccc(Oc2ccc(C#N)cc2F)cc1`, the result was inactive.
Regarding `C[N+]1(C)CCCCC1`, the compound was classed as inactive.
In the case of `CC(C)N(C(=O)SCC(Cl)=C(Cl)Cl)C(C)C`, the outcome was inactive.
As for `CCOP(=S)(OCC)SCCSCC`, the entry is “inactive”; as for `CCOP(=O)(NC(C)C)Oc1ccc(SC)c(C)c1` (stereo not given), “inactive”.
For `CCOP(=S)(OCC)OC(Cl)C(Cl)(Cl)Cl` (stereo not given), the result was inactive.
As for `Cc1cc(C2CC2)nc(Nc2ccccc2)n1`, the entry is “inactive”.
As for `CCCCN(CC)c1c([N+](=O)[O-])cc(C(F)(F)F)cc1[N+](=O)[O-]`, the compound was classed as inactive.
For the compound `CCNc1nc(Cl)nc(NC(C)(C)C#N)n1`, the result was inactive.
With `Nc1nc(N)nc(NC2CC2)n1`, the compound was called inactive.
As for `C[Si](Cn1cncn1)(c1ccc(F)cc1)c1ccc(F)cc1`, the outcome was inactive.
Regarding `CN1COCN(Cc2cnc(Cl)s2)C1=N[N+](=O)[O-]`, the call was inactive.
To `CCCSP(=O)(OCC)SCCC` belongs “inactive”; to `CCCSP(=O)(OCC)Oc1ccc(Br)cc1Cl` (stereo not given), “inactive”; to `CC1=NNC(=O)N(/N=C/c2cccnc2)C1`, “inactive”.
For the compound `CCC(=O)Nc1ccc(Cl)c(Cl)c1`, the call was inactive.
On to `COP(=O)(NC(C)=O)SC` (stereo not given), for which the result was inactive.
On to `CCc1cnc(C2=NC(C)(C(C)C)C(=O)N2)c(C(=O)O)c1` (stereo not given), for which the compound was classed as inactive.
Regarding `CC(COc1ccc(Oc2ccccc2)cc1)Oc1ccccn1` (stereo not given), the outcome was inactive.
Turning to `COP(=O)(OC)OC(Br)C(Cl)(Cl)Br` (stereo not given), the compound was classed as inactive.
Take `Nc1c(Cl)cc([N+](=O)[O-])cc1Cl`: the outcome was inactive.
Consider `CCc1cccc(CC)c1N(COC)C(=O)CCl`, for which the compound was classed as inactive.
`CCCOc1nn(C(=O)NS(=O)(=O)c2ccccc2C(=O)OC)c(=O)n1C`: the call was inactive.
With `CN(C)[C@@H]1C(=O)C(C(N)=O)=C(O)[C@@]2(O)C(=O)C3=C(O)c4c(O)cccc4[C@@](C)(O)[C@H]3[C@H](O)[C@@H]12`, the call was inactive.
Take `CCOP(=S)(Oc1cnc(C(C)(C)C)nc1)OC(C)C` (stereo not given): the outcome was inactive.
For `COc1cc(OC)nc(Sc2cccc(Cl)c2C(=O)O)n1`, the outcome was inactive.
As to `CCOP(=S)(OCC)Oc1ccc2c(C)c(Cl)c(=O)oc2c1`, the compound was called inactive.
As for `CCOC(=O)CC(SP(=O)(OC)OC)C(=O)OCC` (stereo not given), the outcome was inactive.
On to `CC[C@H](C)[C@H]1O[C@]2(C=C[C@@H]1C)C[C@@H]1C[C@@H](C/C=C(\C)[C@@H](O[C@H]3C[C@H](OC)[C@@H](O[C@H]4C[C@H](OC)[C@@H](NC)[C@H](C)O4)[C@H](C)O3)[C@@H](C)/C=C/C=C3\CO[C@@H]4[C@H](O)C(C)=C[C@@H](C(=O)O1)[C@]34O)O2`, for which the compound was called inactive.
In the case of `CSc1nnc(C(C)(C)C)c(=O)n1N`, the compound was classed as inactive.
Regarding `O=c1ccc(=O)[nH][nH]1`, the compound was classed as inactive.
Turning to `CNC(=O)ON=C(SC)C(=O)N(C)C`, the outcome was inactive.
To `Cc1ccn2nc(S(=O)(=O)Nc3c(F)cccc3F)nc2n1` belongs “inactive”; to `CCOP(=S)(OCC)Oc1ccc([N+](=O)[O-])cc1`, “inactive”; to `CCCCSP(=O)(SCCCC)SCCCC`, “inactive”.
